The source of these data is PubChem BioAssay (EPA / NIEHS).

Active and inactive are the calls of the source. Rule for the calls: active = hit-call score of the fitted dose curve at least 0.9, where 1 is the maximum; inactive = score below 0.9.

The nature of test [1]: ATG_E_Box_CIS: Attagene CIS-FACTORIAL HepG2 Assay for human Enhancer Box (E-box) (AID 2282936). To be noted: HepG2 E-box cis-reporter transcription, actives raise or lower the signal. The method in brief:
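HepG2 cells transiently transfected with multiplexed cis-element reporter units sensing endogenous transcription factor activity; 24 h compound exposure. Reporter mRNA measured by RT-PCR, 6-FAM primer extension, HpaI digestion and capillary electrophoresis; bidirectional fit versus DMSO.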

A short description of test [2]: ATG_M_61_CIS: Attagene CIS-FACTORIAL HepG2 Assay for M61 Transcription Factor (Internal Marker) (AID 2282937). To be noted: HepG2 Attagene CIS-FACTORIAL M61 internal marker reporter; actives raise or lower the signal. The gist of the method:
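Cells were transfected with reporter units under cis-regulatory promoters, treated with chemicals for 24 h, then lysed for RNA. Reporter transcripts were quantified by RT-PCR and capillary electrophoresis, and activity was fitted bidirectionally against DMSO.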

Test [3] is described as follows: ATG_EGR_CIS: Attagene CIS-FACTORIAL HepG2 Assay for human Early Growth Response 1 (EGR1) (AID 2282938). Particulars: HepG2 Attagene CIS-FACTORIAL EGR reporter mRNA; actives raise or lower the signal. The gist of the method: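 Endogenous TF activity in HepG2 liver cells was gauged through cis-promoter reporter constructs transiently transfected. After 24 h dosing, reporter mRNA was quantified by RT-PCR and capillary electrophoresis, and curves fitted in both directions versus DMSO.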

Test [4] can be described thus: ATG_M_19_CIS: Attagene CIS-FACTORIAL HepG2 Assay for M19 Transcription Factor (Internal Marker) (AID 2282939). Particulars: HepG2 Attagene CIS-FACTORIAL M19 internal marker reporter; actives raise or lower the signal. The gist of the method: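 HepG2, MRTU transient transfection, 24 h dosing. Total RNA → RT-PCR → 6-FAM primer extension → HpaI digest → CE fluorescence. Bidirectional curve fit, DMSO negative control.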

Test [5] in a line: ATG_ERE_CIS: Attagene CIS-FACTORIAL HepG2 Assay for Estrogen Response Element (ERE) (AID 2282940). To be noted: HepG2 ERE cis-reporter, Attagene RNA transcript; actives raise or lower the signal. The method in brief: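 After a 24 h chemical treatment, RNA from reporter-transfected HepG2 cells is reverse-transcribed, PCR-amplified and fluorescently labelled. Fragments separated by capillary electrophoresis give reporter signal; DMSO serves as negative control.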

Test [6] is described as follows: ATG_Ets_CIS: Attagene CIS-FACTORIAL HepG2 Assay for human Erythroblast Transformation Specific (ETS) (AID 2282941). To be noted: HepG2 ETS cis-reporter transcription, actives raise or lower the signal. The gist of the method: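 Steps: transfect HepG2 with multiple reporter units; treat compound 24 h; isolate RNA, DNase-treat, reverse-transcribe; PCR-amplify, label with 6-FAM, digest with HpaI; separate by capillary electrophoresis. Activity fitted both directions versus DMSO.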

The target of test [7] is Hepatocyte nuclear factor 3-beta (Homo sapiens) (UniProt Q9Y261). Briefly: ATG_FoxA2_CIS: Attagene CIS-FACTORIAL HepG2 Assay for human Forkhead box A2 (FOXA2) (AID 2282942). To be noted: HepG2 cis-reporter transcription factor activity, 24 h; actives raise or lower the signal. The method in brief:
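Endogenous transcription factor activity was read in HepG2 cells carrying transiently transfected cis-promoter reporter units. After 24 h dosing, reporter mRNA was quantified by RT-PCR and capillary electrophoresis, and values fitted bidirectionally versus DMSO.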

A short description of test [8]: ATG_FoxO_CIS: Attagene CIS-FACTORIAL HepG2 Assay for human Forkhead box O (FoxO) (AID 2282943). Particulars: HepG2 Attagene cis-reporter, FoxO element, mRNA; actives raise or lower the signal. The gist of the method:
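24 h chemical exposure, HepG2 with transient cis-MRTU transfection. RNA extraction, oligo(dT) RT, reporter-specific PCR, primer-extension labelling, HpaI digestion, CE fragment analysis; bidirectional fit, DMSO baseline.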

The nature of test [9]: ATG_GATA_CIS: Attagene CIS-FACTORIAL HepG2 Assay for human GATA Binding Protein (AID 2282944). Particulars: HepG2 GATA cis-element reporter, Attagene multiplex mRNA; actives raise or lower the signal. The method in brief:
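Cells: HepG2, transiently transfected with cis-regulated reporter transcription units. Exposure: 24 h. Detection: RT-PCR plus capillary electrophoresis of FAM-labeled fragments. Analysis: bidirectional, DMSO as baseline.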

The nature of test [10]: ATG_GLI_CIS: Attagene CIS-FACTORIAL HepG2 Assay for human Zinc Finger Protein GLI1 (AID 2282945). To be noted: HepG2, Attagene cis-factorial reporter mRNA, GLI element; actives raise or lower the signal. The gist of the method: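 HepG2 cells transiently transfected with cis-promoter multiplexed reporter units report endogenous transcription factor activity. After 24 h chemical exposure, reporter mRNA was quantified by RT-PCR, 6-FAM labelling, HpaI digestion and capillary electrophoresis, with bidirectional fitting against DMSO.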

Test [11] in a line: ATG_ISRE_CIS: Attagene CIS-FACTORIAL HepG2 Assay for human Interferon Regulatory Factor 1 (IRF1) binding to an Interferon-Stimulated Response Element (ISRE) (AID 2282948). Particulars: HepG2 ISRE cis-reporter (Attagene), mRNA transcription readout; actives raise or lower the signal. The gist of the method: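 Transfected HepG2 (multiple reporter transcription units, cis elements) dosed 24 h. RNA → oligo(dT) RT → PCR → 6-FAM primer extension → HpaI → CE. DMSO = negative control/baseline.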

A short description of test [12]: ATG_M_06_CIS: Attagene CIS-FACTORIAL HepG2 Assay for M06 Transcription Factor (Internal Marker) (AID 2282950). To be noted: HepG2 Attagene CIS-FACTORIAL M06 internal marker reporter; actives raise or lower the signal. The method in brief:
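Measured 24 h post-dosing in transiently transfected HepG2 cells, this internal-marker endpoint reports reporter mRNA via RT-PCR with fluorescent primer extension and capillary electrophoresis. DMSO served as negative control and baseline for bidirectional fitting.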

The target in test [13] is Hypoxia-inducible factor 1-alpha (Homo sapiens) (UniProt Q16665). Briefly: ATG_HIF1a_CIS: Attagene CIS-FACTORIAL HepG2 Assay for human Hypoxia Inducible Factor 1 (HIF1A) (AID 2282951). To be noted: HepG2 Attagene cis-factorial HIF1a reporter transcription; actives raise or lower the signal. The gist of the method:
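Measures endogenous transcription-factor activity through cis-regulated reporter mRNA in HepG2. Cells dosed 24 h; transcripts quantified by RT-PCR with 6-FAM-labelled products separated by capillary electrophoresis; DMSO serves as negative control.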

The target of test [14] is Hepatocyte nuclear factor 6 (Homo sapiens) (UniProt Q9UBC0). Briefly: ATG_HNF6_CIS: Attagene CIS-FACTORIAL HepG2 Assay for human Hepatocyte Nuclear Factor 6 (HNF6) (AID 2282952). To be noted: HepG2 Attagene cis-factorial HNF6 reporter transcription; actives raise or lower the signal. The gist of the method: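 Reporter mRNA induction or loss in HepG2 after 24 h exposure; transient cis-MRTU transfection; fragments quantified by capillary electrophoresis; bidirectional analysis, DMSO as negative control.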

Test [15] concerns the target Heat shock factor protein 1 (Homo sapiens) (UniProt Q00613). Briefly: ATG_HSE_CIS: Attagene CIS-FACTORIAL HepG2 Assay for human Heat Shock Transcription Factor 1 (HSE) (AID 2282953). Particulars: HepG2 HSE cis-reporter, Attagene RNA transcription; actives raise or lower the signal. The method in brief:
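Reporter mRNA induction in HepG2 is measured 24 h after dosing, using transiently transfected multiplexed cis-regulated reporter units. Signal comes from capillary electrophoresis of labelled RT-PCR products, with DMSO as negative control.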

Test [16] is described as follows: ATG_MRE_CIS: Attagene CIS-FACTORIAL HepG2 Assay for human Metal Responsive Element (MRE) (AID 2282954). Particulars: HepG2 MRE cis-reporter transcription, Attagene multiplex; actives raise or lower the signal. The gist of the method:
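HepG2 cells transiently transfected with multiple cis-element reporter units measure endogenous MTF1-driven transcription. After 24 h compound exposure, reporter mRNA is quantified by RT-PCR with 6-FAM labelling, HpaI digestion and capillary electrophoresis; bidirectional fits versus DMSO.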

Test [17] is described as follows: ATG_PBREM_CIS: Attagene CIS-FACTORIAL HepG2 Assay for human Phenobarbital-responsive Enhancer Module (PBREM) (AID 2282955). To be noted: HepG2 PBREM cis-reporter, Attagene multiplexed transcription; actives raise or lower the signal. The gist of the method: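 Fluorescence of labelled reporter cDNA fragments, resolved by capillary electrophoresis, gives mRNA induction in transfected HepG2 cells treated for 24 h; DMSO serves as negative control and baseline.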

In test [18] the target is Bile acid receptor (Homo sapiens) (UniProt Q96RI1). Briefly: ATG_IR1_CIS: Attagene CIS-FACTORIAL HepG2 Assay for human Nuclear Receptor Subfamily 1 Group H Member 4 (NR1H4), IR1 submotif (AID 2282946). Particulars: IR1 reporter transcription, actives raise or lower the signal. The gist of the method:
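Transient MRTU transfection, HepG2; 24 h dosing; RNA → RT-PCR → 6-FAM primer extension → HpaI digest → capillary electrophoresis fluorescence. Gain/loss of signal fitted relative to DMSO.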

The nature of test [19]: ATG_GRE_CIS: Attagene CIS-FACTORIAL HepG2 Assay for human Glucocorticoid Response Elements (GRE) (AID 2282947). To be noted: HepG2 GRE cis-reporter, Attagene multiplex mRNA; actives raise or lower the signal. The gist of the method:
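HepG2 cells transiently transfected with multiple cis-promoter reporter units measure endogenous TF activity; 24 h compound exposure. Reporter mRNA quantified by RT-PCR, FAM labelling, HpaI digestion and capillary electrophoresis; bidirectional fit vs DMSO baseline.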

Test [20] in a line: ATG_M_32_CIS: Attagene CIS-FACTORIAL HepG2 Assay for M32 Transcription Factor (Internal Marker) (AID 2282949).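 Note: background control marker of the multiplexed CIS panel rather than a real target.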 Particulars: HepG2 Attagene cis-factorial M32 reporter, mRNA; actives raise or lower the signal. The method in brief: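 Internal background marker read-out: RT-PCR/capillary electrophoresis fluorescence of reporter transcripts from transiently transfected HepG2 cells after 24 h chemical exposure. Activity fitted bidirectionally relative to DMSO negative control.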

As a reminder, the AC50 is the midpoint of the concentration-response curve, whichever way the signal moves.

Chain of Hepatocyte nuclear factor 3-beta (Homo sapiens) (Q9Y261 whole entry, looked up): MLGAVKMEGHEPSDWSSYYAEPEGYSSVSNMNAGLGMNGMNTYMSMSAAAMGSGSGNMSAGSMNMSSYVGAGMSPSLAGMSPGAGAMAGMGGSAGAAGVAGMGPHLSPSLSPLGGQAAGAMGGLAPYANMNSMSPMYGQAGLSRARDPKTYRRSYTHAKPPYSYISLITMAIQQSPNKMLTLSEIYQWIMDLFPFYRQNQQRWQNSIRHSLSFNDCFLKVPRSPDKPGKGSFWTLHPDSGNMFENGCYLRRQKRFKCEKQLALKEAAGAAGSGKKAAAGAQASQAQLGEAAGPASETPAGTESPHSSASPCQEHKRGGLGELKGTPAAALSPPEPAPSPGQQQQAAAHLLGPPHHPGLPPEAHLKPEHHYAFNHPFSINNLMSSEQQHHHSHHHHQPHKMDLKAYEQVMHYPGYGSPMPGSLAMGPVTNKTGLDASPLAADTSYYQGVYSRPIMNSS
Chain of Hepatocyte nuclear factor 6 (Homo sapiens) (Q9UBC0 whole entry, looked up, the tested form may be a part): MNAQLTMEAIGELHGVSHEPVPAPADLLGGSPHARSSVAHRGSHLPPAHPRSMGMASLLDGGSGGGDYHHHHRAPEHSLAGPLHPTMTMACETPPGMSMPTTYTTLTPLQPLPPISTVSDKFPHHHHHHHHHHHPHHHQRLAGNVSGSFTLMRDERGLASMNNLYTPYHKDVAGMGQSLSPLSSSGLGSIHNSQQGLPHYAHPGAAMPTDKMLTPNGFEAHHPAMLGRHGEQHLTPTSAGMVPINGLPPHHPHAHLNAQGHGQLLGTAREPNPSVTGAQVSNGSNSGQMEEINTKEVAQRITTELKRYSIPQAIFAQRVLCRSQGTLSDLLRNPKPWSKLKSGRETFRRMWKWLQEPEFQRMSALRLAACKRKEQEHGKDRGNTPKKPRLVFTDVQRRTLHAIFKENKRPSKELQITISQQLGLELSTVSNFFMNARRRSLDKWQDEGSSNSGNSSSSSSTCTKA
Chain of Hypoxia-inducible factor 1-alpha (Homo sapiens) (Q16665 whole entry, looked up): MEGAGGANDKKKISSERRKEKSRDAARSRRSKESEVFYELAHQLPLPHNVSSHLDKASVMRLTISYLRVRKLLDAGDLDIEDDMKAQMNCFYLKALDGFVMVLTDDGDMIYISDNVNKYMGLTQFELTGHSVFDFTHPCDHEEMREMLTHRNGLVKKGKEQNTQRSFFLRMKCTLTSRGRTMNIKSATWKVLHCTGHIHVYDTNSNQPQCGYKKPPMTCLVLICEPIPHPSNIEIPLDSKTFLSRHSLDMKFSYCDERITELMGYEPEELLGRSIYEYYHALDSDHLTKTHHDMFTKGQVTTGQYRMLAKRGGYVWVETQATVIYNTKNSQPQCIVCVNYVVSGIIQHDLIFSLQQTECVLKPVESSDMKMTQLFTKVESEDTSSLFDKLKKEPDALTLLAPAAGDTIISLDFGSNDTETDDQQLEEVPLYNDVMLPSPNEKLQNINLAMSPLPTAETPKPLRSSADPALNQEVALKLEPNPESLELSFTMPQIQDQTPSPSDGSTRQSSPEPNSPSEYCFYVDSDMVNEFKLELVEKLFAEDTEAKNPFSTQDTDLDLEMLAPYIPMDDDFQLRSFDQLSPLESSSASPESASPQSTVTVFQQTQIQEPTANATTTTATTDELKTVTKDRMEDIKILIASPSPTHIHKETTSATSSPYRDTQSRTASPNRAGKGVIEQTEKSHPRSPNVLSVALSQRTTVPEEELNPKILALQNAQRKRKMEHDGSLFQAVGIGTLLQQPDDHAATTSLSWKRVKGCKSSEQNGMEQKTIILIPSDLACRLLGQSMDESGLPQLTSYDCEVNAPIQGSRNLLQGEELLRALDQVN
Chain of Bile acid receptor (Homo sapiens) (Q96RI1 whole entry, looked up): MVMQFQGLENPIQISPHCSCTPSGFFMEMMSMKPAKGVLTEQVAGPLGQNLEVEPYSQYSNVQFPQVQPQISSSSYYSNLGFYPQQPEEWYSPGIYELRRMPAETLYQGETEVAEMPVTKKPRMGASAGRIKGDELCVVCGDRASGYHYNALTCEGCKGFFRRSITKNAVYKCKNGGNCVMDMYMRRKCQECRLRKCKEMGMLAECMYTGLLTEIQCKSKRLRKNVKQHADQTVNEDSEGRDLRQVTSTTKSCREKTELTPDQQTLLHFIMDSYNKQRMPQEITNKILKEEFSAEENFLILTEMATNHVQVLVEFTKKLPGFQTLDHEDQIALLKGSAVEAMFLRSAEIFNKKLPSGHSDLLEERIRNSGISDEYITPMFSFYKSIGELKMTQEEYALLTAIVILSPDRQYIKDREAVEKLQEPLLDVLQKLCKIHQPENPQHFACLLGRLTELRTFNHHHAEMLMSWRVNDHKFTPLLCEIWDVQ
Chain of Heat shock factor protein 1 (Homo sapiens) (Q00613 whole entry, looked up): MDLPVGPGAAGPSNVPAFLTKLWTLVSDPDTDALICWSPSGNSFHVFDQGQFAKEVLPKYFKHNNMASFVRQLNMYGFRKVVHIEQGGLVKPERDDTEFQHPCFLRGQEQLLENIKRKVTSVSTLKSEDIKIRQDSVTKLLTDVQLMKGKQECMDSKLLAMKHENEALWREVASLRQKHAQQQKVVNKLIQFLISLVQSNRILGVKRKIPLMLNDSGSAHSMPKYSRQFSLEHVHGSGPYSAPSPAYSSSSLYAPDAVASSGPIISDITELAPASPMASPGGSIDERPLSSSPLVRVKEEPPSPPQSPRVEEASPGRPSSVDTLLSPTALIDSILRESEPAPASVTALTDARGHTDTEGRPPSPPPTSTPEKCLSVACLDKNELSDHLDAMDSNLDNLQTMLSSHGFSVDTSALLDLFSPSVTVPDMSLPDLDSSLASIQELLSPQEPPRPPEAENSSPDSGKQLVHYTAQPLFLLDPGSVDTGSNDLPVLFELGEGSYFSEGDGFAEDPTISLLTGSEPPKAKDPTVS

Consider `CCn1c2ccccc2c2cc(N)ccc21`, for which the result in test [1], in test [2], in test [3], in [4], in test [5] and in test [6] was inactive. Further, the result in test [7], in [8], in test [9], in test [10], in [11] and in test [12] was inactive. Further, the result in test [13], in [14], in test [15] and in test [16] was inactive. Moreover, in test [17], the AC50 was 37 µM (active).
With `CN(C)CCOCCN(C)C`, the outcome in test [1], in test [2], in test [3], in [4], in test [6] and in test [7] was inactive. The outcome in [8], in [9], in test [10], in test [18], in test [19] and in [11] was inactive. Besides, the molecule was classed as inactive in test [20], in test [12], in [13], in test [14], in test [15] and in test [16]. Moreover, the result in [17] was inactive.
`CC(C)=CCCC(C)CC=O` (centres undefined): the outcome in test [1], in [2], in test [3], in [4], in test [6] and in [7] was inactive. For the same molecule, the molecule was classed as inactive in test [8], in test [9], in test [10], in [18], in [19] and in test [11]. Further, the result in [20], in test [14] and in test [16] was inactive.
For the molecule `COc1cccc(OC)c1`, the result in test [1], in test [2], in test [3], in test [4], in test [6] and in test [7] was inactive. Further, the outcome in [8], in [9], in test [10], in test [18], in [19] and in [11] was inactive. For the same molecule, the molecule was called inactive in test [20], in [12], in [13], in [14], in test [15] and in test [16]. Also, the outcome in [17] was inactive.
In the case of `COc1cc(C(C)(C)C)c(O)c(C(C)(C)C)c1`, the result in [1], in [2], in test [3], in [4], in test [6] and in test [7] was inactive. Besides, the call in test [8], in test [9], in test [10], in test [19], in test [11] and in test [20] was inactive. Moreover, the outcome in [12], in test [13], in test [14], in test [15] and in test [16] was inactive. Further, the concentration at half-maximal activity (AC50) in test [18] is 69.8 µM (active).
In the case of `CCCCC/C=C/C=C/C=O`, the outcome in test [1], in test [2], in [3], in [4], in test [6] and in test [7] was inactive. The outcome in test [8], in [9], in test [10], in [11], in test [12] and in [14] was inactive. Also, the molecule was called inactive in test [16] and in test [17]. In addition, the values for the AC50 in test [18] and in [13] were 144 µM (active) and 100 µM (active), respectively.
Turning to `O=c1[nH]nnc2ccccc12`, the outcome in test [1], in test [2], in test [3], in [4], in test [6] and in [7] was inactive. Moreover, the outcome in test [8], in test [9], in test [10], in test [18], in [11] and in [20] was inactive. Also, the molecule was called inactive in test [12], in [13], in test [14], in [15], in [16] and in [17].
Turning to `CN(C)c1ccc(O)c2c1C[C@H]1C[C@H]3[C@H](N(C)C)C(=O)C(C(N)=O)=C(O)[C@@]3(O)C(=O)C1=C2O`, the result in [1], in test [2], in [3], in test [4], in test [5] and in test [6] was inactive. In addition, the molecule was called inactive in test [7], in test [8], in [10], in test [19], in test [11] and in test [20]. Moreover, the molecule was classed as inactive in [12], in test [13], in test [14], in [15] and in test [16].
